High-throughput results: PubChem, National Center for Advancing Translational Sciences (NCATS)
Shown are actives, neighbours in structure and some others; about 10% of the full set was active somewhere.
PNC inhibitor: blocks assembly of the perinucleolar compartment; PC3M PTB-GFP, PNC prevalence imaging, 16 h; active compounds read low; AID 2417; activity change (PNC), negative = inhibition, % at 10 µM; hit rate 3.1% among 140,000;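 active = readout at or below -70, meaning at least 70% loss of cells showing the perinucleolar compartment, a nuclear body marking cancer cells; inconclusive = readout between -30 and a set limit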;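 also: plate controls were DMSO wells for no effect and camptothecin positive control wells for full effect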
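Compounds are pinned in duplicate onto adhered PC3M cells stably expressing GFP-tagged PTB and incubated 16 h at 37 C. Cells are then fixed, nuclei stained with Hoechst, and PNC-positive cells counted.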
12-hLO inh: inhibitors of human 12-lipoxygenase (ALOX12) | hit rate 0.12% among 150,000 | Potency, µM (series often up to 57.1 µM), inactives show top-dose activity change, negative = inhibition, most hits filed as inhibitors | purified 12-hLO, xylenol orange hydroperoxide absorbance; active = well fitted inhibition curve with a large enough effect; inconclusive = small, poorly fitted or top-dose-only effect; also: potency is read from the fitted curve at half-maximal effect; nearly all actives have a fitted effect of over 55% in size
Target sequence (P18054 whole entry, looked up): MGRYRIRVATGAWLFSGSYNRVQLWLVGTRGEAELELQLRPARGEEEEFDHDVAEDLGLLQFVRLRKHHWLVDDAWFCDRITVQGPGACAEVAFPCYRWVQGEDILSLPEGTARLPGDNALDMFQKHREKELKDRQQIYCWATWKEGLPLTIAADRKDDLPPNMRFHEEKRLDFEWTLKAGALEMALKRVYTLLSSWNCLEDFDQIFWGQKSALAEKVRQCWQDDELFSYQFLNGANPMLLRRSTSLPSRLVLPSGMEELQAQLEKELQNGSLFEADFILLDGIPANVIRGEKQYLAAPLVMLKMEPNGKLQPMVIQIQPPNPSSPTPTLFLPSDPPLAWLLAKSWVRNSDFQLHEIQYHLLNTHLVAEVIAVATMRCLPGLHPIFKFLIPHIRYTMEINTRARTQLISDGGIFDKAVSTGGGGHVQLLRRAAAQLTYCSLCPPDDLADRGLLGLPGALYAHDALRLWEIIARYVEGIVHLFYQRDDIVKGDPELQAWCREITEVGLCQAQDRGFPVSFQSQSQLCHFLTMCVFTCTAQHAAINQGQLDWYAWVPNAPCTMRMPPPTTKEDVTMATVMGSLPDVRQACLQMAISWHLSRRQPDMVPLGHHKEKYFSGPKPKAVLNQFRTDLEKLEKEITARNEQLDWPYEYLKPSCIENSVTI
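Lipoxygenase turnover measured by absorbance at 573 and 405 nm after Fe-XO development. Human 12hLO 150 nM, arachidonate 40 uM, pH 7.0 Hepes buffer with detergent; 15 min compound preincubation, 30 min reaction.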
HPGD inh: HPGD (human) dehydrogenase inhibition; Potency, µM, for the others: top-dose activity change, negative = inhibition, actives largely listed as inhibitors; purified HPGD, NADH fluorescence kinetic, PGE2 substrate; P15428; AID 894; hit rate 4.3% among 150,000; also: potency is read from the fitted curve at half-maximal effect
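20 nM HPGD preincubated 15 min at room temperature with compound in 50 mM Tris-HCl pH 8, 0.01% Tween 20. Started with 1 mM NAD+ and 30 uM prostaglandin E2; NADH fluorescence (360/450 nm) read 5 times over 30-s intervals, last minus first.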
ALDH1A1 inh: inhibitors of human aldehyde dehydrogenase 1A1; Purified ALDH1A1, NADH fluorescence, propionaldehyde substrate; AID 1030; hit rate 7.3% among 220,000; P00352; Potency, µM (titrated, usually from 75.3 µM), inactives show at the top dose activity, negative = inhibition, hits mostly inhibitors;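 also: potency is read from the fitted curve at half-maximal effect; plate controls were no enzyme wells and a reference inhibitor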
LMNA splice mod: changes lamin A minigene splicing in HeLa cells; hit rate 0.01% among 200,000; Potency, µM (doses to about 46.1 µM), without a hit: top-dose ratio change, negative = inhibition, usual class: inhibitors; HeLa LMNA splicing GFP/RFP minigene ratio, 48 h; active = well fitted inhibition curve with a large enough effect in the signal ratio, with a control signal flat, not every such curve was filed as active; inconclusive = small, poorly fitted or top-dose-only effect, or effect the other way, or a change in a side signal; the % refers to the signal ratio; also: potency is read from the fitted curve at half-maximal effect
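Read-out is the ratio of GFP to DsRed2 object intensity, acquired by 488 nm laser-scanning cytometry on HeLa lamin A-EGFP minigene reporter cells. Compound incubation 48 hrs at 37 °C in Opti-MEM with 2% FBS; DMSO 0.5% final.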
* hit, by the source's call; ? = inconclusive; / = no result shown; [ ] = dose if it differs, or a comment. Unless noted, calls follow the shape of the dose curve; as a rule, active = well fitted inhibition curve with a large enough effect (not every such curve was filed as active); inconclusive = small, poorly fitted or top-dose-only effect, or another doubt; inactive = no such curve, though single readings can be large or run the other way. Unless noted, % is scaled to controls: 0 for no effect and ±100 for the full control effect.

SMILES	PNC inhibitor	12-hLO inh	HPGD inh	ALDH1A1 inh	LMNA splice mod
c1ccc(Cn2nnc3c(N4CCc5ccccc5C4)ncnc32)cc1	30	0%	32µM*	?	10%
CC1CCCC2(C1)NC(=S)c1c(sc3c1CCCC3)N2 (stereo not drawn)	?	-27%	4.5µM*	3.5µM*	1%
CCc1ccccc1	/	1%	-4%	-7%	/
CCN(CC)c1ccc(C=Nc2ccc(C)cc2C)c(O)c1	/	/	/	20µM*	/
CN(CC(=O)NCCC1=CCCCC1)S(=O)(=O)c1ccc2c(c1)c(=O)n(C)c(=O)n2C	-18	0%	-10%	32µM*	-11%
Cc1nc(-c2ccc(S(=O)(=O)Nc3cc(Cl)ccc3C)cc2)co1	/	/	/	/	-12%[46 µM]
CCn1cc(S(=O)(=O)c2ccc(C)cc2)c(=O)c2cc(F)c(N3CCCCCC3)cc21	/	/	/	/	7%[46 µM]
COc1ccc(-c2nc(C(=O)N3CCN(C)CC3)sc2-c2ccc(OC)cc2)cc1	/	1%	?	?	/
Cc1cc(=O)cc2oc3cc(N)c(-c4c(C)cc(O)cc4O)c(C)c3nc1-2	/	-5%	-12%	-5%	/
CCC(=O)Nc1sc2c(c1C#N)CCC2	/	/	/	-6%	/
COc1cccc(-c2cc(C(=O)Nc3nc4ccccc4s3)c3ccccc3n2)c1	-115*	?	?	?	?
COCCNC(=O)CC(c1ccccc1)c1ccccc1	20	-4%	14µM*	8%	4%
CN1OC2C(=O)N(c3ccccc3)C(=O)C2C1c1ccc(F)cc1 (stereo not drawn)	18	0%	/	8.9µM*	2%
CCOC(=O)C1CCCN(c2cc(NCCCO)c([N+](=O)[O-])c3nonc23)C1 (stereo not drawn)	?	-3%	13µM*	?	0%
COc1ccc([N+](=O)[O-])cc1NC(=O)C(C)OC(=O)/C=C/c1ccco1 (stereo not drawn)	72	-3%	28µM*	?	?
S=c1[nH]nc(COc2ccc3ccccc3c2)o1	-27	0%	-20%	3.5µM*	3%
COc1cc(CNCc2ccco2)ccc1OCc1ccccc1	?	-4%	-5%	-9%	?
CC(C)=NO[C@@H](C)CN1CCCCc2nc(C)c(C)cc21	/	/	/	-7%[13.5 µM]	/
CC(C)(C)N1C(=O)[C@H]2[C@H]3[C@H](O)[C@H](O)C/C(=N/OC[C@@H](O)COCc4ccco4)[C@@H]3CC[C@@H]2C1=O	/	/	/	8%[13.5 µM]	/
O=C1C2ON(c3ccccc3)C(c3ccccc3F)C2C(=O)N1c1ccccc1 (stereo not drawn)	-6	-1%	-14%	-9%	-6%
CCOC(=O)C1=C(c2ccccc2)NC(=O)NC1c1ccc(OC)cc1 (stereo not drawn)	/	/	/	-14%	-3%[46 µM]
O=C(CSc1ccc2c(c1)OCCO2)NC(=O)Cc1ccccc1	29	0%	-8%	8%	2%
NNC(=O)c1ccc2[nH]c3c(c2c1)CCCC3	/	/	/	18µM*	?
CCOC(=O)C1=C(CSc2nc(C)cc(C)c2C#N)OC(N)=C(C#N)C1c1cccs1 (stereo not drawn)	?	-15%	-19%	14µM*	4%
CCn1c(SCc2ccc(Cl)cc2)nc2nc3c(cc2c1=O)CCCC3	1	-4%	-25%	13µM*	-13%
SMILES	PNC inhibitor	12-hLO inh	HPGD inh	ALDH1A1 inh	LMNA splice mod
COc1cccc(NC(=O)C2CCCN(c3ncnc4onc(-c5ccc(F)cc5)c34)C2)c1 (stereo not drawn)	/	/	/	/	1%[46 µM]
Cc1ccc(NC(=O)C(OC(=O)c2ccc(O)cc2)c2ccccc2)cc1Cl (stereo not drawn)	?	1%	-9%	?	?
Cn1c(=O)c2c(nc(/C=C/c3cccc(Cl)c3)n2C)n(C)c1=O	/	/	?	?	-22%
Cc1ccc(N2C(=O)[C@@H]3[C@H](C2=O)[C@H]2C=CC=NN2[C@@H]3C(=O)Nc2ccccc2)cc1	/	/	/	25µM*	/
CCOC(=O)CCN1CCN(C(=O)c2ccc(-n3c(=O)c(=O)[nH]c4ccccc43)cc2)CC1	/	-4%	-19%	?	/
CCCNC(=O)c1ccc(C2SCC(=O)N2Cc2ccccc2)cc1 (stereo not drawn)	?	3%	3.2µM*	-3%	-10%
O=[N+]([O-])c1ccc(N2CCN(C(=S)Nc3ccccc3)CC2)cc1	/	/	/	1.4µM*	/
Cc1noc(C)c1S(=O)(=O)Nc1ccc(C(=O)N2CCN(c3cccc(Cl)c3)CC2)cc1	17	0%	-4%	10%	?
C=CCC(Nc1ccc(OC)cc1)C(=O)OCC (stereo not drawn)	/	/	-1%	6%	/
Cc1cccc(-c2noc(CCC(=O)NCC3CCCO3)n2)c1 (stereo not drawn)	15	1%	25µM*	1%	2%
O=C(O)c1ccccc1NS(=O)(=O)c1cccc2ccccc12	/	-10%	-4%	-7%	/
c1ccc(Cn2nnnc2CN2CCN(Cc3ccc4c(c3)OCO4)CC2)cc1	-18	-4%	/	20µM*	-8%
O=S(=O)(Cc1ccccc1)N1CCCCC1	23	-6%	32µM*	-4%	4%
O=C(O)C1=C[C@H](c2ccc(Br)cc2)C[C@H](OCCCCO)O1	/	/	/	0%	/
CCSc1nnc(NC(=O)CC)s1	-13	-2%	-8%	4%	0%
C#CCCCO/N=C1/C[C@@H](O)[C@@H](O)[C@@H]2[C@@H]3C(=O)N(CC)C(=O)[C@H]3CC[C@@H]12	/	/	/	12%[13.5 µM]	/
CC1CCN(c2c(NCc3ccc(C(=O)NCc4cccnc4)cc3)c(=O)c2=O)CC1	?	-8%	?	13%	-5%
O=C(c1ccc(Cl)c([N+](=O)[O-])c1)N1CCN(c2ccccn2)CC1	15	0%	-4%	10µM*	2%
Clc1cccc(-n2ncc3c(NCCCn4ccnc4)ncnc32)c1	/	/	/	/	-19%[46 µM]
CCc1ccccc1NC(=O)Cn1c(=O)nc(-c2ccccc2)c2ccccc21	/	/	/	/	-9%[46 µM]
CN(C)c1ncc2nc(-c3cc(F)cc(F)c3)c(=O)n(CCc3ccccc3)c2n1	/	/	/	?	2%
COCC(=O)N1CCC2(CC1)CN(c1ccccc1)C2	/	3%	-9%	-11%	/
COc1ccccc1/C=C/C=N/N1CCN(Cc2ccc(Cl)cc2)CC1	21	-20%	-25%	18µM*	-7%
O=C(CN1CCC(NC(=O)c2ccco2)CC1)Nc1ccccc1[N+](=O)[O-]	/	/	/	22µM*	?
CCOC(=O)c1oc2ccccc2c1CN1CCOCC1	11	0%	-9%	11µM*	6%
CCOC(=O)C1=C(C)NC(=O)NC1c1ccc(OC(=O)c2ccco2)cc1 (stereo not drawn)	16	-2%	-10%	1%	4%
CCCCC/C=C\C/C=C\C=C\[C@@H](O)C/C=C\CCCC(=O)O	/	-2%	-8%	1%	/
O=C(Nc1nccs1)c1sc2ccccc2c1Cl	18	2%	13µM*	-2%	?
